Results as given in the supplement of paper PMC12669032.
A number with no mark means an inactive call.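 Rule for the calls: active = AUC reduced over 20% with Padj below 0.05 in at least 2 of 3 replicates; inactive = otherwise.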

Legend:
[1] = system: Roseburia intestinalis; experiment: growth AUC relative to DMSO control (median of replicates) (fraction); higher = more growth (less inhibition), active = hit call of the paper; conditions: 20 µM; 24 h
Outline: (§1)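 Area under the growth curve was normalised to the plate median of solvent-only wells, except on the industrial chemical plate, where row and column medians were used. Curves came from gut bacterial monocultures grown anaerobically at 37 °C in mGAM with 20 µM compound (1% DMSO), starting at OD600 0.05 and read at OD600 every hour for 24 h. The minimum OD of each curve was set to 0, and values are medians of three biological replicates grown on separate days.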

[2] = system: Streptococcus salivarius; experiment: as above; conditions: 20 µM; 24 h
Outline: as §1

## C[C@H]1[C@H](c2ccc(Cl)cc2)SC(=O)N1C(=O)NC1CCCCC1
[1]
  growth AUC: 0.922
[2]
  growth AUC: 0.985

## O=[N+]([O-])c1ccc(Oc2ccc(C(F)(F)F)cc2[N+](=O)[O-])cc1
[1]
  growth AUC: 0.928
[2]
  growth AUC: 0.985

## Cc1c(F)c(F)c(COC(=O)[C@@H]2[C@H](/C=C(\Cl)C(F)(F)F)C2(C)C)c(F)c1F (mixture of isomers)
[1]
  growth AUC: 0.986
[2]
  growth AUC: 0.993

## CCCN(CC1CC1)c1c([N+](=O)[O-])cc(C(F)(F)F)cc1[N+](=O)[O-]
[1]
  growth AUC: 1.06
[2]
  growth AUC: 1.03

## O=[N+]([O-])c1c(Cl)c(Cl)cc(Cl)c1Cl
[1]
  growth AUC: 1.06
[2]
  growth AUC: 1

## COC(=O)C(C)Oc1ccc(Oc2ccc(Cl)cc2Cl)cc1 (stereo not given)
[1]
  growth AUC: 0.984
[2]
  growth AUC: 0.984

## CCNc1nc(Cl)nc(NC(C)(C)C#N)n1
[1]
  growth AUC: 1.03
[2]
  growth AUC: 0.976

## Cc1c(N)cccc1N
[1]
  growth AUC: 0.997
[2]
  growth AUC: 1.01

## c1ccc2c(c1)-c1cccc3cccc-2c13
[1]
  growth AUC: 0.956
[2]
  growth AUC: 0.972

## Nc1cc(Cl)cc(C(=O)O)c1Cl
[1]
  growth AUC: 1.04
[2]
  growth AUC: 1.02

## CNC(=O)N(C)c1nnc(C(C)(C)C)s1
[1]
  growth AUC: 1.03
[2]
  growth AUC: 0.959

## COC(=O)Nc1nc2ccccc2[nH]1
[1]
  growth AUC: 1
[2]
  growth AUC: 0.971

## COC(=O)Nc1cccc(OC(=O)Nc2cccc(C)c2)c1
[1]
  growth AUC: 0.936
[2]
  growth AUC: 0.996

## COC(=O)c1ccccc1S(=O)(=O)NC(=O)Nc1nc(C)cc(C)n1
[1]
  growth AUC: 0.944
[2]
  growth AUC: 0.982

## CNC(=O)Oc1cccc2c1OC(C)(C)C2=O
[1]
  growth AUC: 0.994
[2]
  growth AUC: 0.924

## C1CCC(NC2CCCCC2)CC1.O=NO
[1]
  growth AUC: 1
[2]
  growth AUC: 0.986

## CCCOc1nn(C(=O)[N-]S(=O)(=O)c2ccccc2C(=O)OC)c(=O)n1C.[Na+]
[1]
  growth AUC: 0.992
[2]
  growth AUC: 0.981

## CC(C)NC(=O)N1CC(=O)N(c2cc(Cl)cc(Cl)c2)C1=O
[1]
  growth AUC: 1.07
[2]
  growth AUC: 1.05

## COP(N)(=O)SC (stereo not given)
[1]
  growth AUC: 1
[2]
  growth AUC: 0.996

## COC(=O)c1sccc1S(=O)(=O)NC(=O)Nc1nc(C)nc(OC)n1
[1]
  growth AUC: 0.947
[2]
  growth AUC: 0.859

## CNC(=O)Oc1cccc(N=CN(C)C)c1.Cl
[1]
  growth AUC: 0.992
[2]
  growth AUC: 1.02

## COc1cc(OC)nc(NC(=O)NS(=O)(=O)c2cc(NC=O)ccc2C(=O)N(C)C)n1
[1]
  growth AUC: 1.04
[2]
  growth AUC: 1.03

## Nc1ccc(Cl)cc1
[1]
  growth AUC: 0.963
[2]
  growth AUC: 1.01

## CCS(=O)(=O)Cc1ccccc1OC(=O)NC
[1]
  growth AUC: 0.964
[2]
  growth AUC: 0.927

## CCN(CC)c1c([N+](=O)[O-])cc(C(F)(F)F)c(N)c1[N+](=O)[O-]
[1]
  growth AUC: 0.984
[2]
  growth AUC: 1.03

## COP(=O)(OC)Oc1ccc(SC)c(C)c1
[1]
  growth AUC: 1.02
[2]
  growth AUC: 1

## CCCCN(CCCC)N=O
[1]
  growth AUC: 1
[2]
  growth AUC: 1.01

## O=C(NC(=O)c1c(F)cccc1F)Nc1ccc(Cl)cc1
[1]
  growth AUC: 0.983
[2]
  growth AUC: 0.992

## O=[N+]([O-])C(Br)(CO)CO
[1]
  growth AUC: 0.964
[2]
  growth AUC: 0.967

## COC(=O)/C(C)=C/OP(=S)(OC)OC
[1]
  growth AUC: 0.981
[2]
  growth AUC: 1.01

## COP(=O)(OC)OC1=C(Cl)C2C=CCC12 (stereo not given)
[1]
  growth AUC: 1.04
[2]
  growth AUC: 1.03

## CNC(=O)c1cc(Cl)cc(C)c1NC(=O)c1cc(Br)nn1-c1ncccc1Cl
[1]
  growth AUC: 0.957
[2]
  growth AUC: 0.99

## CC(C)OP(=O)(OC(C)C)SCc1ccccc1
[1]
  growth AUC: 0.951
[2]
  growth AUC: 1

## CC(=O)O.NC(N)=NCCCCCCCCNCCCCCCCCN=C(N)N
[1]
  growth AUC: 0.039 (active)
[2]
  growth AUC: 0.474 (active)

## CC(C)N(C(=O)SCC(Cl)=C(Cl)Cl)C(C)C
[1]
  growth AUC: 1.01
[2]
  growth AUC: 0.996

## OC(Cn1cncn1)(c1ccc(F)cc1)c1ccccc1F (stereo not given)
[1]
  growth AUC: 0.966
[2]
  growth AUC: 1.01

## c1cc2c3c(cccc3c1)CC2
[1]
  growth AUC: 0.998
[2]
  growth AUC: 1.01

## CCCSP(=S)(OCC)Oc1ccc(Cl)cc1Cl (stereo not given)
[1]
  growth AUC: 1.08
[2]
  growth AUC: 0.973

## Clc1cc(Cl)c(Cl)cc1Cl
[1]
  growth AUC: 0.962
[2]
  growth AUC: 0.935

## COc1ccc(/C(=C/C(=O)N2CCOCC2)c2ccc(F)cc2)cc1OC
[1]
  growth AUC: 0.975
[2]
  growth AUC: 1.04

## CCC(C)(NC(=O)c1cc(Cl)c(C)c(Cl)c1)C(=O)CCl (stereo not given)
[1]
  growth AUC: 0.964
[2]
  growth AUC: 0.945

## CNc1nc(C)c(C)c(OC(=O)N(C)C)n1
[1]
  growth AUC: 0.951
[2]
  growth AUC: 1.03

## COc1nc(C)nc(NC(=O)NS(=O)(=O)c2ccccc2CCC(F)(F)F)n1
[1]
  growth AUC: 0.98
[2]
  growth AUC: 0.989

## Cc1cc(Cl)ccc1OC(C)C(=O)O (stereo not given)
[1]
  growth AUC: 1.03
[2]
  growth AUC: 1.01

## CC(CCl)OP(=O)(OC(C)CCl)OC(C)CCl (mixture of isomers)
[1]
  growth AUC: 0.967
[2]
  growth AUC: 1.01

## ClC1=C(Cl)C2(Cl)[C@H]3[C@H]4O[C@H]4[C@H](Cl)[C@H]3C1(Cl)C2(Cl)Cl (single isomer, unassigned; isomer a)
[1]
  growth AUC: 0.954
[2]
  growth AUC: 0.976

## Cc1cc(C2CC2)nc(Nc2ccccc2)n1
[1]
  growth AUC: 0.947
[2]
  growth AUC: 1.03

## COC(=O)C(C)N(C(=O)Cc1ccccc1)c1c(C)cccc1C (stereo not given)
[1]
  growth AUC: 0.975
[2]
  growth AUC: 0.96

## Cl.NC1=NCCN1Cc1ccc(Cl)nc1
[1]
  growth AUC: 0.963
[2]
  growth AUC: 1.01

## COC(=O)C(Cl)Cl
[1]
  growth AUC: 0.918
[2]
  growth AUC: 0.985

## COP(=O)(OC)Oc1ccc(S(C)(=O)=O)c(C)c1
[1]
  growth AUC: 1.02
[2]
  growth AUC: 1.01

## CNC(=O)O/N=C(\C)C(C)S(C)=O (stereo not given)
[1]
  growth AUC: 0.991
[2]
  growth AUC: 0.96

## Nc1cnn(-c2ccccc2)c(=O)c1Cl
[1]
  growth AUC: 1.1
[2]
  growth AUC: 1.1

## CCc1cccc(CC)c1N(COC)C(=O)CCl
[1]
  growth AUC: 0.988
[2]
  growth AUC: 0.981

## CCOP(=O)(SC(C)CC)SC(C)CC (stereo not given)
[1]
  growth AUC: 1.01
[2]
  growth AUC: 1.01

## C=C(C)[C@H]1Cc2c(ccc3c2O[C@@H]2COc4cc(OC)c(OC)cc4[C@@H]2C3=O)O1
[1]
  growth AUC: 0.935
[2]
  growth AUC: 1.02

## CNC(=O)Oc1cccc2ccccc12
[1]
  growth AUC: 0.973
[2]
  growth AUC: 1.03

## C1=Cc2cccc3cccc1c23
[1]
  growth AUC: 0.987
[2]
  growth AUC: 0.98

## O=C(O)CNCP(=O)(O)O
[1]
  growth AUC: 0.966
[2]
  growth AUC: 1.03

## COc1cc(Cl)c(OC)cc1Cl
[1]
  growth AUC: 1.04
[2]
  growth AUC: 1.04

## CCOc1cc(OP(=S)(OC)OC)nc(CC)n1
[1]
  growth AUC: 0.98
[2]
  growth AUC: 0.983

## CC(C)Oc1cc(-n2nc(C(C)(C)C)oc2=O)c(Cl)cc1Cl
[1]
  growth AUC: 0.931
[2]
  growth AUC: 0.971

## O=C1C(Cl)=C(Cl)C(=O)c2ccccc21
[1]
  growth AUC: 1.13
[2]
  growth AUC: 0.955

## COc1ncc(F)c2nc(S(=O)(=O)Nc3c(F)cccc3F)nn12
[1]
  growth AUC: 1.02
[2]
  growth AUC: 1

## Nc1ncn[nH]1
[1]
  growth AUC: 0.985
[2]
  growth AUC: 0.997

## ClC(Cl)=C(c1ccc(Cl)cc1)c1ccc(Cl)cc1
[1]
  growth AUC: 0.945
[2]
  growth AUC: 0.965

## COc1cccc(C(=O)NN(C(=O)c2cc(C)cc(C)c2)C(C)(C)C)c1C
[1]
  growth AUC: 0.985
[2]
  growth AUC: 0.966

## CN(C)c1nc(=O)n(C2CCCCC2)c(=O)n1C
[1]
  growth AUC: 1.02
[2]
  growth AUC: 1.01

## Cc1ccccc1[N+](=O)[O-]
[1]
  growth AUC: 0.969
[2]
  growth AUC: 1.01

## N#Cc1c(Cl)c(Cl)c(Cl)c(C#N)c1Cl
[1]
  growth AUC: 0.939
[2]
  growth AUC: 0.88

## CCNP(=S)(OC)O/C(C)=C/C(=O)OC(C)C (stereo not given)
[1]
  growth AUC: 1.05
[2]
  growth AUC: 0.99

## O=C(O)C1(O)c2ccccc2-c2ccc(Cl)cc21 (stereo not given)
[1]
  growth AUC: 0.991
[2]
  growth AUC: 0.982

## CCS(=O)(=O)CCSP(=O)(OC)OC
[1]
  growth AUC: 1.06
[2]
  growth AUC: 0.957

## CCOP(=S)(OCC)Oc1nc(Cl)c(Cl)cc1Cl
[1]
  growth AUC: 1.01
[2]
  growth AUC: 1.06

## CC(C)N1C(=O)c2ccccc2NS1(=O)=O
[1]
  growth AUC: 1
[2]
  growth AUC: 0.978

## COP(=S)(OC)Oc1cc(Cl)c(Cl)cc1Cl
[1]
  growth AUC: 0.966
[2]
  growth AUC: 0.994

## N#Cc1nn(-c2c(Cl)cc(C(F)(F)F)cc2Cl)c(N)c1S(=O)(=O)C(F)(F)F
[1]
  growth AUC: 0.965
[2]
  growth AUC: 0.548 (active)

## CCS(=O)Cc1ccccc1OC(=O)NC (stereo not given)
[1]
  growth AUC: 1.02
[2]
  growth AUC: 0.987

## CCOc1cc(Oc2ccc(C(F)(F)F)cc2Cl)ccc1[N+](=O)[O-]
[1]
  growth AUC: 0.884
[2]
  growth AUC: 0.976

## CC(C)OC(=O)C(C(=O)OC(C)C)=C1SCCS1
[1]
  growth AUC: 1.06
[2]
  growth AUC: 1.02
